Experimental data as given in PubChem BioAssay (EPA / NIEHS).
The source made the active and inactive calls. Rule for the calls: active = hit-call score of the fitted dose curve at least 0.9, where 1 is the maximum; inactive = score below 0.9.

The compounds below were run on Protein phosphatase 2A (PPP2R4), PTPA (gene 5524) (assay: LTEA_HepaRG_PPP2R4: Life Technologies and Expression Analysis (LTEA) Assay for Protein phosphatase 2A (PPP2R4) using HepaRG (AID 2283522)). Conditions: mRNA level, 48 h; actives raise or lower the signal.
Procedure, shortened: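 Cells were plated, cultured 48 h, switched to serum-free induction medium, then dosed for 48 h (8 points, max 100 uM, 0.5% DMSO). RNA was isolated and PPP2R4 expression measured by TaqMan qRT-PCR.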
In the case of Cc1cccc2ccccc12, the outcome is reported as “inactive”.
In the case of CC1(C)NC(=O)N(c2ccc([N+](=O)[O-])c(C(F)(F)F)c2)C1=O, the outcome is reported as “inactive”.
For CCCCCCCCN(C)CCCCCCCC, the outcome was “inactive”.
In the case of CO[C@H]1/C=C/O[C@@]2(C)Oc3c(C)c(O)c4c(O)c(c(/C=N/N5CCN(C)CC5)c(O)c4c3C2=O)NC(=O)/C(C)=C\C=C\[C@H](C)[C@H](O)[C@@H](C)[C@@H](O)[C@@H](C)[C@H](OC(C)=O)[C@@H]1C, the outcome is reported as “inactive”.
Cc1cc2c(cc1C(F)(F)F)N(C(=O)Nc1ccc(Oc3cccnc3C)nc1)CC2 was tested, and the outcome was “inactive”.
In the case of O=c1c(-c2ccc(O)cc2)coc2cc(O)cc(O)c12, the outcome is reported as “inactive”.
In the case of Oc1ccc2ccccc2c1, the outcome is reported as “inactive”.
O=C(O)Cc1cc(I)c(Oc2ccc(O)c(I)c2)c(I)c1 was tested, and the outcome was “inactive”.
In the case of CC(C)(C)c1csc(-c2cc3cc(OCc4ccccc4CC(=O)O)ccc3o2)n1, the AC50 is reported as 85.2 µM (active).
With CC[C@@H]1C[C@H](N(Cc2cc(C(F)(F)F)cc(C(F)(F)F)c2)C(C)=O)c2cc(C(F)(F)F)ccc2N1C(=O)OC(C)C the outcome was “inactive”.
For CC[C@H](NC(=O)c1cc(F)ccc1NS(=O)(=O)c1cccc2cccnc12)c1ccccc1, the outcome was “inactive”.
With CCCC(=O)OCCC(C)C the outcome was “inactive”.
For O=c1ccc2ccccc2o1, the outcome was “inactive”.
For Clc1ccccc1C(c1ccccc1)(c1ccccc1)n1ccnc1, the AC50 was 92.2 µM (active).
In the case of CCN(Cc1cccc(S(=O)(=O)O)c1)c1ccc(C(=C2C=CC(=[N+](CC)Cc3cccc(S(=O)(=O)O)c3)C=C2)c2ccccc2S(=O)(=O)[O-])cc1, the outcome is reported as “inactive”.
For CCN(CC)C(=O)c1cc(S(=O)(=O)Cc2ccccc2)c(N2CCC(c3ccccc3)CC2)cc1N(CC)CCN(C)C, the outcome was “inactive”.
O=C1O[C@H]([C@@H](O)CO)C(O)=C1O was tested, and the outcome was “inactive”.
In the case of O=c1[nH]sc2ccccc12, the outcome is reported as “inactive”.
With CC(C)(c1cc(Br)c(O)c(Br)c1)c1cc(Br)c(O)c(Br)c1 the outcome was “inactive”.

Each compound was assayed on Phosphatase and tensin (PTEN), PTEN (gene 5728) (assay: LTEA_HepaRG_PTEN: Life Technologies and Expression Analysis (LTEA) Assay for Phosphatase and tensin (PTEN) using HepaRG (AID 2283523)). Conditions: mRNA level, 48 h; actives raise or lower the signal.
Procedure, shortened: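 Expression of PTEN is quantified in the human liver line HepaRG following two days of dosing (top concentration 100 uM, half-log dilutions, 0.5% DMSO). Values derive from bidirectional curve fitting relative to DMSO controls.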
With CCCCCc1ccc(N)cc1 the outcome was “inactive”.
O=CCCCC=O was tested, and the outcome was “inactive”.
For Cc1cn([C@H]2C[C@H](N=[N+]=[N-])[C@@H](CO)O2)c(=O)[nH]c1=O, the outcome was “inactive”.
Cc1occc1C(=O)Nc1ccc(C(=O)N2CCC(F)(F)/C(=C\C(=O)N3CCC(N4CCCCC4)CC3)c3ccccc32)cc1 was tested, and the outcome was “inactive”.
For OC12N=C(c3ccccc3)SC1Cc1cc(Cl)ccc12 (stereo unspecified), the outcome was “inactive”.
CC(C)(O)c1ccc(CNC(=O)c2cccnc2Oc2ccc3nonc3c2)cc1 was tested, and the outcome was “inactive”.
With O=C1CCC(C2CCCCC2)CC1 the outcome was “inactive”.
In the case of NCc1cccc(C2CCN(C(=O)c3ccc(C#Cc4ccccc4F)o3)CC2)c1, the outcome is reported as “inactive”.
In the case of c1ccc2ccccc2c1, the outcome is reported as “inactive”.
In the case of O=C(O)Cn1c(=O)n(Cc2ccc(Br)cc2F)c(=O)c2ccc(Cl)cc21, the outcome is reported as “inactive”.
C[C@]12CC[C@@H]3c4ccc(O)cc4CC[C@H]3[C@@H]1CCC2=O was tested, and the outcome was “inactive”.
For OCCO, the outcome was “inactive”.
In the case of COc1cc(C(=O)NC2CCN(C)CC2)ccc1Nc1ncc2c(n1)N(C1CCCC1)CC(F)(F)C(=O)N2C, the AC50 is reported as 12 µM (active).
For O=C(OCCCCCCOC(=O)c1ccccc1)c1ccccc1, the outcome was “inactive”.
Cc1ncc(CO)c(CO)c1O was tested, and the outcome was “inactive”.
COc1ccc2cc(S(=O)(=O)N[C@H](CC(=O)N[C@H](Cc3ccc(CN4[C@H](C)CCC[C@@H]4C)cc3)C(=O)N(C)C(C)C)c3ccc4c(c3)OCO4)ccc2c1 was tested, and the AC50 was 15 µM (active).
O=C(Nc1ccc(Cl)cc1)Nc1ccc(Cl)c(Cl)c1 was tested, and the AC50 was 22.2 µM (active).
With Cc1cc(F)ccc1-c1cc(N2CC[C@@H](O)[C@H]2CO)ncc1N(C)C(=O)C(C)(C)c1cc(C(F)(F)F)cc(C(F)(F)F)c1 the AC50 was 66.4 µM (active).
In the case of Cc1cccc2ccccc12, the outcome is reported as “inactive”.
In the case of CC1(C)NC(=O)N(c2ccc([N+](=O)[O-])c(C(F)(F)F)c2)C1=O, the outcome is reported as “inactive”.
In the case of CCCCCCCCN(C)CCCCCCCC, the outcome is reported as “inactive”.
In the case of CO[C@H]1/C=C/O[C@@]2(C)Oc3c(C)c(O)c4c(O)c(c(/C=N/N5CCN(C)CC5)c(O)c4c3C2=O)NC(=O)/C(C)=C\C=C\[C@H](C)[C@H](O)[C@@H](C)[C@@H](O)[C@@H](C)[C@H](OC(C)=O)[C@@H]1C, the outcome is reported as “inactive”.
For Cc1cc2c(cc1C(F)(F)F)N(C(=O)Nc1ccc(Oc3cccnc3C)nc1)CC2, the outcome was “inactive”.
O=c1c(-c2ccc(O)cc2)coc2cc(O)cc(O)c12 was tested, and the outcome was “inactive”.
For Oc1ccc2ccccc2c1, the outcome was “inactive”.
For O=C(O)Cc1cc(I)c(Oc2ccc(O)c(I)c2)c(I)c1, the outcome was “inactive”.
In the case of CC(C)(C)c1csc(-c2cc3cc(OCc4ccccc4CC(=O)O)ccc3o2)n1, the AC50 is reported as 80.1 µM (active).
CC[C@@H]1C[C@H](N(Cc2cc(C(F)(F)F)cc(C(F)(F)F)c2)C(C)=O)c2cc(C(F)(F)F)ccc2N1C(=O)OC(C)C was tested, and the outcome was “inactive”.
CC[C@H](NC(=O)c1cc(F)ccc1NS(=O)(=O)c1cccc2cccnc12)c1ccccc1 was tested, and the outcome was “inactive”.
CCCC(=O)OCCC(C)C was tested, and the outcome was “inactive”.
With O=c1ccc2ccccc2o1 the outcome was “inactive”.
For Clc1ccccc1C(c1ccccc1)(c1ccccc1)n1ccnc1, the AC50 was 87.2 µM (active).
In the case of CCN(Cc1cccc(S(=O)(=O)O)c1)c1ccc(C(=C2C=CC(=[N+](CC)Cc3cccc(S(=O)(=O)O)c3)C=C2)c2ccccc2S(=O)(=O)[O-])cc1, the outcome is reported as “inactive”.
CCN(CC)C(=O)c1cc(S(=O)(=O)Cc2ccccc2)c(N2CCC(c3ccccc3)CC2)cc1N(CC)CCN(C)C was tested, and the AC50 was 22.9 µM (active).
O=C1O[C@H]([C@@H](O)CO)C(O)=C1O was tested, and the outcome was “inactive”.
With O=c1[nH]sc2ccccc12 the outcome was “inactive”.
CC(C)(c1cc(Br)c(O)c(Br)c1)c1cc(Br)c(O)c(Br)c1 was tested, and the AC50 was 72.7 µM (active).
